# Test results as given in PubChem BioAssay.
# Records with an inconclusive call do not appear. The source made the active and inactive calls.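 How the source made its calls, unless noted: active means normalized viability below 100% at a tested concentration; inactive means the rest.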
# What was measured:
# [1] = viability loss in pontine glioma line – cell-based, SU-DIPG-XXV, MIPE5.0, CellTiter-Glo, qHTS, dose response (AID 1347065; cut-off not given, nearly all actives have AC50 up to about 26 µM;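 further: cells exposed to compound for 48 hours before ATP readout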); conditions: CellTiter-Glo ATP luminescence
# [2] = growth inhibition of DIPG cells – cell-based, MIPE4.0 library, CellTiter-Glo luminescence, qHTS (AID 1347066; cut-off not given, nearly all actives have AC50 up to about 30 µM;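 further: cells exposed to compound for 48 hours before readout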); conditions: SU-DIPG-VI viability, CellTiter-Glo ATP luminescence
# [3] = JHH-DIPG-1 glioma cell viability, MIPE5.0 library, CellTiter-Glo luminescence, qHTS (AID 1347067; cut-off not given, nearly all actives have AC50 up to about 26 µM;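 further: cells exposed to compound for 48 hours before readout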); conditions: JHH-DIPG-1 glioma viability, CellTiter-Glo ATP luminescence
# [4] = growth inhibition of DIPG cells – cell-based, MIPE5.0 library, qHTS (AID 1347068; cut-off not given, nearly all actives have IC50 up to about 30 µM); conditions: SU-DIPG-XXV viability
# [5] = MELAS cybrid and Rieske KO viability enhancers – cell-based, MELAS cybrids, Rieske KO mouse fibroblasts, CellTiter-Glo, primary screen (AID 1508586;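 active means mean z-score across replicates of 1.96 or higher in either the MELAS or the Rieske mutant cell line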;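 further: z relative to plate mean and SD of compound and empty wells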); conditions: low glucose
# [6] = drug combination growth inhibition, ovarian cancer – cell-based, oncology-focused library, rucaparib conditional, profiling panel (AID 1508598); conditions: patient-derived ovarian cancer cells, CellTiter-Glo viability, 144 h, stronger effect = lower value
# [7] = growth inhibition, single agent or in combination, cell-based, chromothripsis tumors, cisplatin or BGB combos (AID 1671449; in the data active means inhibition above about 80%;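 further: cells exposed for 96 hours; 0% = vehicle DMSO and 100% = killing by high DMSO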); conditions: LFS_MB_P medulloblastoma cells
# [8] = growth inhibition, single agent and combos, cell-based, chromothripsis tumors, cisplatin or BGB combos (AID 1671450; in the data active means inhibition above about 80%;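 further: cells exposed to compound for four days; 0% = vehicle DMSO and 100% = cell killing by high DMSO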); conditions: HDN33 neuroblastoma cells, stronger effect = higher value
# [9] = growth inhibition, single agents and combos, ICB984, cell-based, cisplatin or BGB combos, synergistic combos for chromothripsis tumors (AID 1671451; call rule not given here;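 further: cells exposed for 96 hours before readout; 0% = vehicle DMSO and 100% = killing by high DMSO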); conditions: ICB984 medulloblastoma cells, drug combinations, stronger effect = higher value
# [10] = growth inhibition, single agents and combos, LFS_MB_1R, cell-based, cisplatin or BGB combos, synergistic combos for chromothripsis tumors (AID 1671452; in the data active means inhibition above about 80%;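 further: cells exposed for 96 hours before readout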); conditions: LFS_MB_1R medulloblastoma cells, stronger effect = higher value
# [11] = growth inhibition, single agents and combos, HTB85, cell-based, BGB or cisplatin IC20 combos, synergistic combos for chromothripsis tumors (AID 1671453; in the data active means inhibition above about 80%;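 further: cells exposed for 96 hours before readout; 0% = vehicle DMSO and 100% = high DMSO killing control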); conditions: HTB85 osteosarcoma cells, drug combinations, stronger effect = higher value
# [12] = growth inhibition, single agents and combos, CRL2098, cell-based, BGB or cisplatin IC20 combos, synergistic combos for chromothripsis tumors (AID 1671454; in the data active means inhibition above about 80%;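 further: cells exposed for 96 h before readout; 0% = vehicle DMSO and 100% = killing by high DMSO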); conditions: CRL2098 osteosarcoma cells, drug combinations, stronger effect = higher value
# [13] = growth inhibition, single agents and combos, HD-MB03, cell-based, BGB or cisplatin IC20 combos, synergistic combos for chromothripsis tumors (AID 1671455; in the data active means inhibition above about 83%;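 further: 0% = vehicle DMSO and 100% = high DMSO as cytotoxic control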); conditions: HD-MB03 medulloblastoma cells, stronger effect = higher value
# [14] = measured here: combination with BGB IC40, at 0.05 µM
smiles,measurement,setting,value
Cc1nc2ccc(CN(C)c3ccc(C(=O)N[C@@H](CCC(=O)O)C(=O)O)s3)cc2c(=O)[nH]1,outcome,[1],inactive
same,outcome,[2],inactive
same,outcome,[3],inactive
same,outcome,[4],inactive
same,z-score,"[5]; MELAS cybrid survival, CellTiter-Glo 48 h, stronger effect = higher value",-0.789 (inactive)
same,z-score,"[5]; Rieske KO mouse fibroblast survival, CellTiter-Glo 72 h",-1.02
same,viability,"[6]; at 0.000305 µM, OCI-C5x cells, with rucaparib 10 µM, 100% = cells with rucaparib alone",114% (inactive)
same,viability,"[6]; at 0.000305 µM, OCI-C5x cells, without rucaparib",92.6% (active)
same,viability,"[6]; at 0.000305 µM, OCI-P5x cells, with rucaparib 20 µM, 100% = cells with rucaparib alone",107% (inactive)
same,viability,"[6]; at 0.000305 µM, OCI-P5x cells, without rucaparib",104% (inactive)
same,viability,"[6]; at 0.00122 µM, OCI-C5x cells, with rucaparib 10 µM, 100% = cells with rucaparib alone",115% (inactive)
same,viability,"[6]; at 0.00122 µM, OCI-C5x cells, without rucaparib",84.6% (active)
same,viability,"[6]; at 0.00122 µM, OCI-P5x cells, with rucaparib 20 µM, 100% = cells with rucaparib alone",108% (inactive)
same,viability,"[6]; at 0.00122 µM, OCI-P5x cells, without rucaparib",106% (inactive)
same,viability,"[6]; at 0.00488 µM, OCI-C5x cells, with rucaparib 10 µM, 100% = cells with rucaparib alone",72.8% (active)
same,viability,"[6]; at 0.00488 µM, OCI-C5x cells, without rucaparib",55.7% (active)
same,viability,"[6]; at 0.00488 µM, OCI-P5x cells, with rucaparib 20 µM, 100% = cells with rucaparib alone",114% (inactive)
same,viability,"[6]; at 0.00488 µM, OCI-P5x cells, without rucaparib",109% (inactive)
same,viability,"[6]; at 0.0195 µM, OCI-C5x cells, with rucaparib 10 µM, 100% = cells with rucaparib alone",19.2% (active)
same,viability,"[6]; at 0.0195 µM, OCI-C5x cells, without rucaparib",17.1% (active)
same,viability,"[6]; at 0.0195 µM, OCI-P5x cells, with rucaparib 20 µM, 100% = cells with rucaparib alone",116% (inactive)
same,viability,"[6]; at 0.0195 µM, OCI-P5x cells, without rucaparib",110% (inactive)
same,viability,"[6]; at 0.0781 µM, OCI-C5x cells, with rucaparib 10 µM, 100% = cells with rucaparib alone",16.3% (active)
same,viability,"[6]; at 0.0781 µM, OCI-C5x cells, without rucaparib",17.6% (active)
same,viability,"[6]; at 0.0781 µM, OCI-P5x cells, with rucaparib 20 µM, 100% = cells with rucaparib alone",118% (inactive)
same,viability,"[6]; at 0.0781 µM, OCI-P5x cells, without rucaparib",111% (inactive)
same,viability,"[6]; at 0.313 µM, OCI-C5x cells, with rucaparib 10 µM, 100% = cells with rucaparib alone",15.6% (active)
same,viability,"[6]; at 0.313 µM, OCI-C5x cells, without rucaparib",19.3% (active)
same,viability,"[6]; at 0.313 µM, OCI-P5x cells, with rucaparib 20 µM, 100% = cells with rucaparib alone",119% (inactive)
same,viability,"[6]; at 0.313 µM, OCI-P5x cells, without rucaparib",111% (inactive)
same,viability,"[6]; at 1.25 µM, OCI-C5x cells, with rucaparib 10 µM, 100% = cells with rucaparib alone",14.5% (active)
same,viability,"[6]; at 1.25 µM, OCI-C5x cells, without rucaparib",17.5% (active)
same,viability,"[6]; at 1.25 µM, OCI-P5x cells, with rucaparib 20 µM, 100% = cells with rucaparib alone",111% (inactive)
same,viability,"[6]; at 1.25 µM, OCI-P5x cells, without rucaparib",116% (inactive)
same,viability,"[6]; at 5 µM, OCI-C5x cells, with rucaparib 10 µM, 100% = cells with rucaparib alone",16.1% (active)
same,viability,"[6]; at 5 µM, OCI-C5x cells, without rucaparib",19.3% (active)
same,viability,"[6]; at 5 µM, OCI-P5x cells, with rucaparib 20 µM, 100% = cells with rucaparib alone",124% (inactive)
same,viability,"[6]; at 5 µM, OCI-P5x cells, without rucaparib",113% (inactive)
same,inhibition,"[7]; at 0.5 µM, stronger effect = higher value",-8.68% (inactive)
same,inhibition,"[7]; measured here: combination with BGB IC20, at 0.005 µM",-6.5%
same,inhibition,"[7]; measured here: combination with BGB IC40, at 0.005 µM",-33.6%
same,inhibition,[7]; [14],2.07%
same,inhibition,"[7]; measured here: combination with cisplatin, at 0.5 µM, stronger effect = higher value",-25.4%
same,inhibition,"[7]; measured here: combination with cisplatin, at 5 µM, stronger effect = higher value",-36.4%
same,inhibition,"[8]; BGB combo, at 5 µM",77.1%
same,inhibition,[8]; at 0.5 µM,77.4% (inactive)
same,inhibition,"[8]; cisplatin combo, at 5 µM",75.6%
same,inhibition,"[8]; measured here: with BGB IC20 combination, at 0.5 µM",75.7%
same,inhibition,"[8]; measured here: with cisplatin IC20 combination, at 0.5 µM",73.8%
same,inhibition,"[8]; single agent, at 5 µM",82.5%
same,inhibition,"[9]; BGB IC20 combo, at 0.005 µM",-19.7%
same,inhibition,"[9]; BGB IC40 combo, at 0.005 µM",-58.4%
same,inhibition,"[9]; BGB IC40 combo, at 0.05 µM",-47.3%
same,inhibition,[9]; at 0.5 µM,-21.4% (inactive)
same,inhibition,"[9]; cisplatin combo, at 0.05 µM",-53.1%
same,inhibition,"[9]; cisplatin combo, at 0.5 µM",-23.4%
same,inhibition,"[9]; cisplatin combo, at 5 µM",-41.1%
same,inhibition,"[9]; measured here: 5 uM single agent, at 5 µM",-8.4%
same,inhibition,[10]; at 0.5 µM,-22.3% (inactive)
same,inhibition,[10]; [14],-24.2%
same,inhibition,"[10]; measured here: combination with cisplatin, at 0.5 µM",-26.4%
same,inhibition,"[10]; measured here: combination with cisplatin, at 5 µM",-6.83%
same,inhibition,[11]; at 0.5 µM,-11% (inactive)
same,inhibition,"[11]; measured here: with BGB IC20, at 0.5 µM",-19.6%
same,inhibition,"[11]; measured here: with BGB IC20, at 5 µM",-9.72%
same,inhibition,"[11]; measured here: with cisplatin IC20, at 0.5 µM",-17.6%
same,inhibition,"[11]; measured here: with cisplatin IC20, at 5 µM",2.95%
same,inhibition,"[11]; single agent, at 5 µM",10.6%
same,inhibition,[12]; at 0.5 µM,54.5% (inactive)
same,inhibition,"[12]; measured here: combination with BGB at IC20, at 0.5 µM",35.1%
same,inhibition,"[12]; measured here: combination with cisplatin at IC20, at 0.5 µM",62.3%
same,inhibition,[13]; at 0.5 µM,78.5% (inactive)
same,inhibition,"[13]; measured here: combo with BGB at IC20, at 0.5 µM",71.9%
same,inhibition,"[13]; measured here: combo with cisplatin at IC20, at 0.5 µM",79.7%
